Screens deposited in PubChem by National Center for Advancing Translational Sciences (NCATS).
This excerpt belongs to a sample that is enriched for hits.
ERG Ets-DNA blk = blocks human ERG Ets domain binding to DNA | fluorescence polarization, His-ERG Ets domain / labelled DNA | 0.028% of 370,000 active | P11308 | Potency, µM (top dose mostly 76.9 µM), for the others: at the top dose FP activity, negative = inhibition, most hits filed as inhibitors; active = well fitted inhibition curve with a large enough effect in the polarisation, with a control signal flat; inconclusive = small, poorly fitted or top-dose-only effect, or effect the other way, or a change in a side signal; inactive = no such curve, though single readings can be large or run the other way; the % refers to the polarisation;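 note: polarization taken with two DNA probes labelled with fluorescein and Texas red; potency is the fitted concentration of half-maximal effect; % of control where 0% means no effect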
Target sequence (P11308 whole entry, looked up, the tested form may be a part): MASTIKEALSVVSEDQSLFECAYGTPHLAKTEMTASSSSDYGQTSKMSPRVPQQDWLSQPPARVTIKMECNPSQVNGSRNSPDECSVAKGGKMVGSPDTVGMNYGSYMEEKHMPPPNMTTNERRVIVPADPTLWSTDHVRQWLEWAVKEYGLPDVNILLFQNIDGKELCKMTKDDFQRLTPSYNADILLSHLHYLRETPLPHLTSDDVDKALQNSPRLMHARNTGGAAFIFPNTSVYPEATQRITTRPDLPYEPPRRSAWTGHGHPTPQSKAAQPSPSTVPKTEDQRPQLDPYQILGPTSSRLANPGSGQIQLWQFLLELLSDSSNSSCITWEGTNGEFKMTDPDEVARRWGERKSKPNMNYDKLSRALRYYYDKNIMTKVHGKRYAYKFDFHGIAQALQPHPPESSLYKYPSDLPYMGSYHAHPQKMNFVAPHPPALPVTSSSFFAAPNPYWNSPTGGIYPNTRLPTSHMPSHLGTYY
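His-tagged ERG Ets domain (1 uM in the protein solution; 300mM KCl, 50mM Tris-HCl, 1mM EDTA, 1mM DTT, pH 7.5) received compound, then a probe mix of 5 nM fluorescein-DNA and 100nM Texas-615-DNA. Fluorescence polarization was read for both dyes.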
Giardia kill = Giardia lamblia killing; activity change, % at 7.66 µM, hits read low; Giardia lamblia trophozoite viability; AID 540267; 0.15% of 340,000 active; in the data active = activity change below about -80%; inconclusive = between about -30% and that limit;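 note: parasites exposed to compound for two days anaerobically before the ATP read; % is set by controls: 0 for no effect and ±100 for the full control effect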
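Killing of trophozoites was scored by loss of ATP luminescence after a 48 hrs anaerobic exposure to compounds at 37 deg C, using 100 cells per well.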
RORg inh = ROR gamma (mouse) transcription inhibition; P51450; Drosophila S2 Gal4-RORgamma UAS-luciferase reporter, 20 h; Potency, µM (top dose mostly 53.6 µM), inactives show at the highest dose activity change, negative = inhibition, hits mostly inhibitors; 5.4% of 310,000 active; note: potency is the fitted concentration of half-maximal effect; % is set by controls: 0 for no effect and ±100 for the full control effect; nearly all actives have a fitted effect of over 60% in size
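Drosophila S2 cells stably expressing Gal4-DBD/mouse RORγ fusion under metallothionein promoter plus UAS-luciferase; compound 1 h, then 700 uM CuSO4 induction for 20 h at ambient temperature; inhibition read as reduced luminescence.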
a7 integrin act = activators of alpha7 integrin expression for muscular dystrophy. alpha7betagal myoblasts, beta-gal FDG fluorescence, 48 h. Potency, µM (titrated, usually from 38.3 µM), inactives show at the top dose activation, usual class: activators. 0.064% of 350,000 active;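 note: potency is the fitted concentration of half-maximal effect; 100% = response of the positive control SU9516; nearly all actives have a fitted effect of over 60% in size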
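alpha7betagal+/- myoblasts (passage 13, 250/well) treated 48 h at 37C with compounds at 1:260 dilution of DMSO stock. Lysed, then beta-galactosidase activity read as FDG fluorescence (ex 480/em 540) after 30 min, with pre-read for autofluorescence.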
Gal4-VP16 FLuc = Gal4-VP16 reporter inhibition counter-screen; AID 2546; 3.5% of 310,000 active; Drosophila S2 Gal4-VP16 UAS-luciferase, luminescence, 20 h; Potency, µM (titrated, usually from 53.6 µM), without a hit: top-dose activity, negative = inhibition, usual class: inhibitors;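 note: Gal4-VP16 expression switched on by copper sulfate through the metallothionein promoter; potency is the fitted concentration of half-maximal effect; % is set by controls: 0 for no effect and ±100 for the full control effect; nearly all actives have a fitted effect of over 50% in size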
Starred values were filed as active, the others as inactive; ? = inconclusive; . = no result given; [ ] = dose if it differs, or a comment. Unless noted, calls come from the whole dose curve; as a rule, active = well fitted curve in the direction sought with a large enough effect; inconclusive = small, poorly fitted or top-dose-only effect, or another doubt; inactive = no such curve, though single readings can be large; an effect the other way counts as inactive or inconclusive.

SMILES	ERG Ets-DNA blk	Giardia kill	RORg inh	a7 integrin act	Gal4-VP16 FLuc
COc1cc(O)c(C(=O)c2ccccc2)cc1S(=O)(=O)O	.	.	-10%	.	8%
O=C(c1ccc2c(c1)OCO2)N1CCc2ccccc2C1	-8%	-11	-18%	-10%[7.66 µM]	3%
Cc1ccsc1C(=O)Nc1nc2ccccc2[nH]1	-5%	-11	2µM*	-4%	7.1µM*
COc1ccc(Cc2nnc(SCC(=O)NCc3ccco3)o2)cc1	9%	8	6%	-15%	?
Cc1cc(-n2ccnc(NCCc3ccc(S(N)(=O)=O)cc3)c2=O)ccc1Br	0%	.	.	.	.
C/C(=N\OCC(=O)OC(C)C(=O)Nc1ccc(C(N)=O)cc1)c1ccc2c(c1)OCO2 (centres undefined)	-2%	1	11%	4.5µM*	1%
O=C(/C=C/c1cccs1)c1ccc([N+](=O)[O-])cc1	-6%	?	18%	-9%	-1%
Nc1cccc2c1C(=O)N(C(=O)/C=C/c1cccc(Br)c1)C2=O	-7%	36	?	-49%	?
O=C(N/N=C/c1cc(Cl)cc(Cl)c1O)c1ccncc1	-9%	-12	3.2µM*	-38%	?
COc1cccc(/C=N/Nc2ccc([N+](=O)[O-])cn2)c1O	18%	-7	4.5µM*	-39%	7.1µM*
Cc1ccc(-n2c(O)c(/C=N/NC(=O)C3COc4ccccc4O3)c3ccccc3c2=O)cc1 (centres undefined)	5%	17	4µM*	-13%	3.2µM*
COc1ccccc1N1CCN(Cc2nc(N)nc(Nc3ccc(C)c(Cl)c3)n2)CC1	-4%	2	11µM*	-27%	1%
O=C(CCl)N1CCN(S(=O)(=O)Cc2ccccc2)CC1	31%	18	.	?	.
Cc1ccnc(NC(=O)c2ccc(OCC3CCCO3)cc2)c1 (centres undefined)	9%	-85*	.	13%	.
COc1ccc(O)c(/C=N/NC(=S)Nc2cccc(S(=O)(=O)N(C)C)c2)c1	.	-3	?	-13%	?
CN(C)Cc1c(C(=O)N/N=C/c2cccc3ccccc23)nnn1-c1nonc1N	-2%	-7	6%	-7%	-4%
Nc1[nH]n2c(=O)c3c(nc2c1N=Nc1ccccc1)CCCC3	-3%	-2	-28%	5%	-7%
COC(=O)C1=C(C)NC(=S)N(C(C)=O)C1c1ccccc1 (centres undefined)	-3%	1	?	-4%	?
COc1cc2cc(C(=O)N(C)C3CCS(=O)(=O)C3)[nH]c2cc1OC (centres undefined)	3%	-23	20µM*	12%	2%
Cc1cccc(NC(=S)N/N=C2\CC(C)(C)Oc3ccc(O)cc32)c1	3%	8	4.5µM*	-9%	3.2µM*
COc1ccccc1C1=NC(c2ccccc2)CN1c1ccccc1 (centres undefined)	8%	-1	-2%	-21%	2%
CC(=NNC(=S)Nc1ccccc1)c1ccccn1	.	.	.	-62%	.
CC(=O)Oc1cc(C(F)(F)F)ccc1C(=O)O	.	.	6%[16.9 µM]	.	-9%[17 µM]
COc1cc(OC)cc(C(=O)NCc2ccc3[nH]c(C)cc3c2)c1	5%	12	6%	0%	-23%
CC(=O)c1sc(N/N=C\c2ccccc2O)nc1C	7%	-20	1.4µM*	?	4µM*
SMILES	ERG Ets-DNA blk	Giardia kill	RORg inh	a7 integrin act	Gal4-VP16 FLuc
C=C(C)[C@@H]1C2=CC(C(=O)OC)=C(C[C@@H](C(=C)C)[C@H]3O[C@H]3C3=C[C@H]1OC3=O)O2	.	-11	.	.	.
CCC(=O)Nc1cccc(C(=O)OCc2cccc([N+](=O)[O-])c2)c1	7.1µM*	-12	?	-7%	10%
CC1=NN(C(N)=S)C(=O)C1N=Nc1cccc(C)c1 (centres undefined)	-6%	-10	6%	11%	0%
CCCCOc1ccccc1C(=O)NNC(=S)NC(=O)c1ccccc1[N+](=O)[O-]	3%	-22	14µM*	-38%	?
O=C1CCCC2CCCCN12 (centres undefined)	.	.	-29%[150 µM]	.	8%[150 µM]
CCOC(=O)c1ccc(NC(=S)N2CCN(CCN=CC3=C(O)CC(C)(C)CC3=O)CC2)cc1	7%	13	13µM*	-9%	?
Cc1ccc(Cl)cc1N1CCN(C(=O)c2cnc(N3CCOCC3)c3ccccc23)CC1	9%	.	.	.	.
CCCC(=O)OCCNc1cc(Sc2nc3ccccc3[nH]2)c2nonc2c1[N+](=O)[O-]	0%	-6	2.8µM*	-58%	3.2µM*
